D2 antagonist = antagonists of human D2 dopamine receptor; P14416; HEK293 TREx D2 cells, calcium flux, dopamine EC80; inhibition, % at 10 µM; actives 2% (n = 340,000); in the data active = inhibition above about 30%; inactive = below that, where a call was filed; note: 0% is about no effect
Target sequence (P14416 whole entry, looked up): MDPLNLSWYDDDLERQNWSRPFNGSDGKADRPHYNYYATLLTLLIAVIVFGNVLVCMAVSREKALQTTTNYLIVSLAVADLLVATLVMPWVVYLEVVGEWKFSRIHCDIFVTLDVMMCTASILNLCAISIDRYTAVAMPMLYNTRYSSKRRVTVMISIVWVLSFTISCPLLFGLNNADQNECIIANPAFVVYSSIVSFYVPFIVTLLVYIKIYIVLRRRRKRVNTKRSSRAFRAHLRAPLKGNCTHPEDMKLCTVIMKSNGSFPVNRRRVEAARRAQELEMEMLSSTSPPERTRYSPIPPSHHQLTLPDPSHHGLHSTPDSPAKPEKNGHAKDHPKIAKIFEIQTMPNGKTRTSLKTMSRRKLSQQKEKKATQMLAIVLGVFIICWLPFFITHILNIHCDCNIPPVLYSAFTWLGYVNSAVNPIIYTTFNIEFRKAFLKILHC
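In this primary screen, negative modulation is detected by tracking calcium flux after an EC80 dopamine challenge in inducible HEK293 T-REx D2 cells preexposed to test compound for 180 s.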
D2 PAM-1 = D2 dopamine receptor (human) potentiation | potentiation, % at 10 µM | actives 0.34% (n = 340,000) | P14416 | HEK293 T-REx D2, calcium flux, EC20 dopamine potentiation;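 active = potentiation over 3 SD above the plate norm, cut at about 30% in these data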; note: 0% is about no effect
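Calcium flux readout, no-wash dye, 1 read/s. Inducible HEK293 Trex D2 line, overnight 30 C. Compound alone 180 s (agonist flags), then EC20 dopamine, another 180 s to score potentiation.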
D2 ag-1 = activates the human D2 dopamine receptor; AID 485358; P14416; HEK293 T-REx D2 cells, calcium flux agonist mode; actives 0.53% (n = 340,000); activation, % at 2 µM;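 active = activation over 3 SD above normal in the single-dose calcium agonist read, cut at about 30% in these data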; note: 0% is about no effect
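Agonism scored from kinetic calcium signal (1 read/sec, 180 s) following compound pin transfer, after a 10 s baseline. Cells: HEK293 Trex line expressing inducible D2 receptor coupled to calcium, dye-loaded after overnight culture at 30 C.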
D2 ag-2 = activates the human D2 dopamine receptor | DiscoveRx PathHunter D2 beta-arrestin, luminescence, 90 min; 100% = 57 uM dopamine signal | P14416 | activation, % (test concentration not listed) | actives 0.084% (n = 360,000); in the data active = activation above about 40%
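DiscoveRx PathHunter D2 beta-arrestin cells (2,100/well) attached overnight, then compound-stimulated 90 min at 37 C in HBSS/10 mM HEPES/0.1% Tween-20 buffer; beta-galactosidase complementation read by luminescence after 1 h at ambient temperature. Dopamine 57 uM final (EC100) as control.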
D2 PAM-2 = human D2 receptor positive allosteric modulation; P14416; DiscoveRx D2 beta-arrestin cells, luminescence, 90 min; 100% = 57 uM dopamine signal; potentiation, % (no concentration beside the values); actives 0.23% (n = 360,000); in the data active = potentiation above about 50%
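PathHunter D2 cells, attached overnight at 37 deg C, received compound in DMSO plus dopamine at EC20 (50 nM final) for 90 min at 37 deg C. Beta-arrestin recruitment was read as luminescence after 1 h with detection reagent at ambient temperature.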
Starred values were filed as active, the others as inactive; · = no result shown. This is a sample that favours compounds with a hit; in the whole collection about 2.4% have one here.

SMILES | D2 antagonist | D2 PAM-1 | D2 ag-1 | D2 ag-2 | D2 PAM-2
N#CCSc1nc2ccccc2c2nc3ccccc3n12 | 33* | 5 | 3 | 0 | -6
CCOC(=O)C1=CN(Cc2ccc(OC)cc2)C=C(C(=O)OCC)C1c1cccs1 | 42* | -1 | 1 | 2 | 1
COc1cc(F)cc(C2=CC(=O)C[C@H](c3ccc(F)cc3)C2)c1 | -6 | 2 | -1 | -1 | -8
Cc1ccc(C(=O)N/N=C\c2ccc(-c3ccc([N+](=O)[O-])cc3)o2)cn1 | 4 | 7 | 0 | 1 | 0
COc1ccc(S(=O)(=O)N2CCN(C(=O)[C@@H]3CCC(=O)N3C3OC(=O)c4ccccc43)CC2)cc1 (stereo not given in full) | 52* | -4 | 0 | -2 | -3
CCCOC(=O)c1c(NC(=O)C2c3ccccc3Oc3ccccc32)sc2c1CCC(C)C2 (stereo not given) | · | -3 | 0 | · | ·
COC(=O)c1c(NC(=O)Cc2cccs2)sc2c1CCCC2 | -2 | 3 | 0 | -3 | 3
CC1CC(C)CN(C(=O)/C=C/c2ccc(S(=O)(=O)N3CCOCC3)cc2)C1 (stereo not given) | 30* | -2 | 0 | -6 | 10
Cc1ccn(CC(C)C(=O)O)n1 (stereo not given) | 34* | -14 | 1 | -3 | -4
O=c1[nH]c2cc3c(cc2cc1CN(CCc1ccccc1)Cc1nnnn1C1CCCC1)OCCO3 | -1 | -14 | 35* | · | ·
COC(=O)c1c(NC(=O)c2ccco2)sc2c1CCC2 | 2 | 30* | -3 | -6 | 5
N#Cc1ccccc1OCC(=O)N1CCN(c2ccccc2)CC1 | · | -8 | 0 | · | ·
Cc1nn(C)c2ncc(C(=O)c3ccccc3O)cc12 | 48* | 13 | 0 | -1 | 5
CC(C)CCn1c(CN2CCN(c3cccc(Cl)c3)CC2)nc2c1c(=O)n(C)c(=O)n2C | 47* | -19 | -1 | 2 | -10
COc1ccc(CN2CCC(C(=O)c3cccc(Cl)c3)CC2)cc1 | · | -13 | · | 1 | -4
O=C(O)CC1S/C(=N/N=C2CCCCC2)N(c2ccccc2)C1=O (stereo not given) | -12 | 10 | 0 | -1 | -1
COc1ccccc1CNS(=O)(=O)c1ccc2c(c1)CC(C)N2C(C)=O (stereo not given) | · | 2 | 1 | · | ·
Nc1nc(Cl)nc2c1ncn2[C@@H]1O[C@H](CO)[C@@H](O)[C@H]1O | 37* | 12 | 4 | 2 | -17
CCOC(=O)c1c(C)[nH]c(N=Nc2ccc(C)cc2)c1C | -5 | 10 | 1 | -1 | -18
COc1ccc2c(n1)Sc1nc3ccccc3nc1N2 | 49* | -5 | 92* | 4 | 2
Cc1ccc([N+](=O)[O-])c(OCCN2CCc3ccccc3C2)c1 | 88* | -27 | 17 | 3 | -3
COCCN(C(=O)CCC(=O)Nc1cc(C)on1)C(C(=O)NC(C)(C)C)c1ccc(OC)cc1 (stereo not given) | 10 | -20 | 8 | -10 | -2
O=C(COc1ccccc1F)Nc1nnc(SCc2cc(=O)c3ccccc3[nH]2)s1 | · | · | -1 | · | ·
O=C(Nc1nnc(C(F)(F)F)s1)c1ccc(Br)s1 | 35* | -18 | 19 | -10 | -6
CCC(=O)Nc1ccc2c(c1)OCCO2 | 8 | 30* | 0 | 0 | 2
SMILES | D2 antagonist | D2 PAM-1 | D2 ag-1 | D2 ag-2 | D2 PAM-2
COc1ccccc1NC(=O)C(C)OC(=O)CCNS(=O)(=O)c1ccc(C)c(C)c1 (stereo not given) | 40* | -14 | 0 | -5 | -28
CCc1noc(C)c1C(=O)NNC(=O)c1ccccc1 | -11 | -8 | 0 | -3 | 0
COC(=O)CN1C(=O)[C@H]2[C@@H](/C=C/c3ccccc3)N3C(=O)CN(Cc4ccccc4)C(=O)[C@@]3(C)[C@H]2C1=O | -16 | -3 | 0 | -1 | -12
CC(N)c1csc(NC(=O)Nc2cccc(C(F)(F)F)c2)n1 (stereo not given) | · | · | · | -1 | -18
COC(=O)c1ccccc1NC(=O)c1nc(SCc2ccccc2C)ncc1Cl | · | 10 | · | · | ·
COc1ccc(C2N(C(=O)C(F)(F)F)C(C)CN2S(=O)(=O)c2ccc(C)cc2)cc1 (stereo not given) | 35* | -9 | 1 | 1 | -6
CN(C)c1ccc(C(CNS(=O)(=O)c2ccccc2)N2CCc3ccccc32)cc1 (stereo not given) | · | 9 | 1 | · | ·
CC(=O)N1CCc2c(sc3c2c(=O)n(-c2cc(Cl)ccc2C)c(=O)n3Cc2ccccc2F)C1 | · | 12 | 2 | · | ·
O=C(NC1CC(=O)N(c2cccc(F)c2)C1)c1cc2ccccc2o1 (stereo not given) | · | 8 | 1 | · | ·

Screening data: PubChem BioAssay, National Center for Advancing Translational Sciences (NCATS)
